This test concerns MDA-MB-468 breast. Nature of the test: NCI-60 one-dose screen, 48 h (100 = growth as untreated, 0 = no growth, -100 = all killed). To be noted: 10 µM unless noted.

Several values for one entry are separate records, joined by “and”; a condition that tells them apart may be missing. Equal values may be shown once. About 83,000 compounds went through this panel and 20% of them were active in at least one assay; those are over-represented in the sample as a whole.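 Single-concentration screen, 48 h exposure, 96-well plates. Endpoint: percent growth. Below 10 = active.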 Values without a mark were called inactive. Activity calls are given as the source filed them.

As for `C=CCOc1ccc(Cl)cc1Cl`, the growth is 111%.

For `C[C@H]1c2cccc(O)c2C(O)=C2C(=O)[C@]3(O)C(O)=C(C(N)=O)C(=O)[C@@H](N(C)C)[C@@H]3[C@@H](O)[C@@H]21`, the growth is 41.8%. The value for `Fc1ccc(Nc2ccc3cc(OCCCN4CCOCC4)ccc3n2)cc1F` was 52.8%; that for `O=c1[nH]nc(SC2CCCCC2)c(=O)[nH]1` was 116%. The value for `CC[C@@H](C(=O)[C@@H](C)[C@@H](O)[C@H](C)[C@@H]1O[C@@H]([C@@H](CC)C(=O)O)CC[C@@H]1C)C1O[C@]2(C=CC(=O)[C@]3(CC[C@@](C)([C@H]4CC[C@](O)(CC)[C@H](C)O4)O3)O2)[C@H](C)C[C@@H]1C` (some centres not stated) was 18.9%; that for `Cn1cc(-c2cc3c(Nc4ccc(CC(=O)Nc5cc(C(C)(C)C)on5)cc4)ncnc3[nH]2)cn1` was -74.3% (active) and -62.1% (active). The figure for `CCCCN1C(=O)/C(=c2\sc3n(c2=O)C2C(NN=3)N(CC)C(=O)N2CC)c2cccc(C)c21` (configuration not stated) is 12.4%; for `CNC(=O)c1c(NC(=O)c2ccc(C(C)C)cc2)sc2c(CN(C)C)c(O)ccc12` it is 86.3%; for `O=C1C(Cl)C(c2ccccc2Cl)N1n1cnnc1` (configuration not stated) it is 106%. As for `Brc1ccc(Nc2nc3ccccc3nc2Nc2ccc(Br)cc2)cc1`, the growth is -48.6% (active). `O=C1OCC2=C1C(c1cccc([N+](=O)[O-])c1)c1cc3c(cc1N2CCO)CCC3` (configuration not stated): the growth was 4.98% (active).

As for `COc1ccc(-c2cc(-c3ccc(OC)cc3)nc(NCCCNc3ccnc4cc(Cl)ccc34)n2)cc1`, the growth is 74.8%.

The values are drawn from PubChem BioAssay (NCI).
